Bioassay records (PubChem BioAssay)
Most compounds without a hit are left out; they make up all but 1.7% or so of the library.
GLP1R cytotox: cytotoxic in the GLP-1 receptor inverse agonist counter-screen | 0.13% of 410,000 active | AID 624418 | HEK293 cAMP-luciferase reporter cells, luminescence, 24 h | Potency, µM (series often up to 38.3 µM), for inactives: at the highest dose activity change, negative = inhibition, actives largely listed as inhibitors;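 further: loss of luciferase light is scored as toxicity; on the % scale 0 is the no-effect control and ±100 the full control effect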
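Cells in DMEM/10% Nu serum/1% pen-strep, 1536-well format. Pre-incubated 12 h, dosed with 23 nL compound, incubated a further 24 h. Luciferase detection, 12 min at room temp, luminescence.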
PTHR1 ag: agonists of human PTHR1 parathyroid hormone receptor; HEK293 GP2 PTHR1 cells, GloSensor cAMP luminescence, 1 h; AID 743266; Q03431; 0.075% of 410,000 active; Potency, µM (doses to about 115 µM), inactives show at the top dose activation, hits mostly activators; further: nearly all actives have a fitted effect of over 55% in size
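HEK-293-derived GP2 cells expressing PTHR1 and a GloSensor cAMP reporter, 3,000/well, plated overnight, given luciferin plus IBMX (each 0.5 mM as added) for 1 h at 37 °C, then compound for 1 h at 37 °C. Luminescence was read after 15 min at room temperature.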
GLP1R ag: activates the human GLP-1 receptor | P43220 | HEK293 GLP-1R CRE-luciferase, luminescence, 4-6 h; cells express a hypersensitive GLP-1R form | Potency, µM (highest dose often 45.6 µM), for inactives: at the highest dose activation, hits mostly activators | 0.007% of 380,000 active | AID 624172; further: % of control where 0% means no effect
Target sequence (P43220 whole entry, looked up): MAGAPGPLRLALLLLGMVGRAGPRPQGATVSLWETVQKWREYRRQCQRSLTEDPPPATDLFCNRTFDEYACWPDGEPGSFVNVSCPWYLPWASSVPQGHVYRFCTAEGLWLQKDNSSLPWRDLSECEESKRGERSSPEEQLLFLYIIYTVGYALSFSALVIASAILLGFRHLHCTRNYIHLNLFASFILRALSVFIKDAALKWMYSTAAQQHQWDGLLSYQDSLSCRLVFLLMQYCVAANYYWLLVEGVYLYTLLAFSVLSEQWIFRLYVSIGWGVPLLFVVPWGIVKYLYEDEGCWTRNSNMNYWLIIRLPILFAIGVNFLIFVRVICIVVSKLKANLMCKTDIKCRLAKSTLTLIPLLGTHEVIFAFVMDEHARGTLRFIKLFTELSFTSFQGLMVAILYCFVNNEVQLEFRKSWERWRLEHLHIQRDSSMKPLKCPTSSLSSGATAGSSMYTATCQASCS
GLP1R inv ag: acts as inverse agonist at human GLP-1 receptor. P43220. HEK293 GLP-1R CRE-luciferase, luminescence, 24 h; GLP-1R form is constitutively active. Potency, µM (top dose mostly 38.3 µM), without a hit: top-dose activity change, negative = inhibition, hits mostly inhibitors. 1.6% of 410,000 active. AID 624417; further: on the % scale 0 is the no-effect control and ±100 the full control effect; nearly all actives have a fitted effect of over 55% in size
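Inverse agonists were sought by their lowering of basal cAMP reporter luciferase output in HEK293 cells stably carrying constitutively active human GLP-1R, after 24 h compound treatment.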
* = called active by the depositor; i = inactive; ? = inconclusive; / = not tested or not shown; [ ] = dose if it differs, or a comment. The call rests on the fitted dose curve; in most records, active means well fitted curve in the direction sought with a large enough effect; inconclusive means small, poorly fitted or top-dose-only effect, or another doubt; inactive means no such curve, though single readings can be large; an effect the other way counts as inactive or inconclusive. Potency means the concentration at half of the fitted maximal effect.

SMILES	GLP1R cytotox	PTHR1 ag	GLP1R ag	GLP1R inv ag
CC(C)(CO)C(O)C(=O)NCCCC(=O)O (configuration not stated)	/	/	-0.4%	/
O=C(NCc1ccccc1Cl)c1cnc(N2CCCCC2)c2ccccc12	8.0%	-27.3%	/	?
C1CCN2C[C@@H]3C[C@@H](CN4CCCC[C@H]34)[C@H]2C1	/	/	4.6%[19.8 µM]	/
Cc1ccccc1CCNC(=O)c1ccc(NC(=O)N2CC(C)Sc3ccccc32)cc1 (configuration not stated)	-4.6%	i	/	?
Cc1ccccc1-n1ncc2c(SCC(=O)NCc3cccs3)ncnc21	?	-19.1%[57.5 µM]	0.5%	10µM*
Cc1cccc2nc(-c3cccnc3)c(Nc3ccc(C(C)C)cc3)n12	-13.7%	-41.8%	/	10µM*
Cc1ccc(NC(=O)CNC(c2ccccc2)c2ccccc2)c(F)c1	-27.4%	-18.6%	8.4%	11.2µM*
S=C(Nc1cccc(Cl)c1)NC1CCCCC1	?	-10.2%[57.5 µM]	8.4%	8.91µM*
COc1ccccc1N1CCN(C(=O)CSc2nc3ccccc3nc2N2CCCCC2)CC1	1.4%	-24.2%	6.3%	5.01µM*
CCCC(=NCCc1c(C)[nH]c2ccccc12)C1=C(O)CC(c2ccccc2)CC1=O (configuration not stated)	?	i	5.6%	2.51µM*
O=C(CCN1C(=O)/C(=C/c2ccccc2)SC1=S)NCCc1ccc(O)cc1	?	-23.2%	-5.0%	5.01µM*
O=C(O)CCCCNCc1ccccc1	9.6%	-3.0%	-4.8%	11.3%
Cc1cc(C)cc(NC(=O)CN2C(=O)CSc3ccc(S(=O)(=O)N4CCCC4)cc32)c1	-4.0%	i	/	?
CCOc1ccc(CN2CCN(Cc3[nH]c4ccc(OC)cc4c3C)CC2CCO)cc1 (configuration not stated)	-22.2%	i	6.0%	12.6µM*
COc1cc(/C=C/CN2CCC(C(=O)NC(c3ccc(F)cc3)c3ccc4ccccc4n3)CC2)ccc1OC(C)=O (configuration not stated)	?	-45.5%	-5.1%	10µM*
Cc1cc(C)c2sc(N(CCN(C)C)C(=O)c3cc(Cl)sc3Cl)nc2c1	-1.0%	i	5.2%	?
Cc1ccc(NS(=O)(=O)c2cc([N+](=O)[O-])ccc2NNC(=S)Nc2cc(C)ccc2C)c(C)c1	11.2µM*	-22.2%	-20.1%	?
O=C(CN1CCN(S(=O)(=O)c2ccc(Br)cc2)CC1)Nc1ccc2c(c1)OCCO2	-10.7%	-2.9%[57.5 µM]	-0.3%	?
CC(C(=O)NCc1ccccc1)N1Cc2ccccc2C1=O (configuration not stated)	-6.7%	i	/	-4.1%
CCCCCCOc1ccc(/C(C)=N/NC2=NCCN2)cc1[N+](=O)[O-]	?	i	16.6%	?
CNC(=S)N/N=C/c1c(C)cccc1Cl	?	-15.0%	6.0%	?
Cc1ccc(C)c(Nc2nnc(-c3ccc(C)c(S(=O)(=O)NCC4CCCO4)c3)c3ccccc23)c1 (configuration not stated)	7.5%	-31.5%	/	11.2µM*
COc1ccc(-c2cc(=O)c3cc(F)ccc3[nH]2)cc1	?	i	3.1%	1.1%
CCOc1ccc(-c2cc(C(=O)NCCc3ccc(C)cc3)c3ccccc3n2)cc1	2.0%	-13.7%	8.5%	8.8%
Cc1ccc2nc(N(CCCN(C)C)C(=O)c3cc(-c4cccs4)nc4ccccc34)sc2c1	?	i	3.8%	2.51µM*
SMILES	GLP1R cytotox	PTHR1 ag	GLP1R ag	GLP1R inv ag
CC(=O)OCC(=O)[C@@]1(O)CCC2C3CCC4=CC(=O)CC[C@]4(C)C3=CC[C@@]21C (some centres not stated)	/	/	-5.7%	/
O=C(NCc1ccc(Cl)cc1)c1cnc2sc(N3CCCC3)nn2c1=O	-6.6%	-14.2%	/	-2.1%
O=C(NN1CCCC1)NS(=O)(=O)c1ccc(Cl)cc1	/	/	-0.2%	/
O=C(NCc1ccco1)c1cc(S(=O)(=O)N2CCCc3ccccc32)ccc1Cl	-5.6%	i	2.4%	4.47µM*
CCOc1ccc(NC(=O)CN(C)C(=O)CCCOc2ccc(Br)cc2)cc1OCC	3.3%	-3.2%	7.6%	10µM*
CC(=NCCc1c(C)[nH]c2ccc(C)cc12)C1=C(O)CC(c2ccccc2)CC1=O (configuration not stated)	?	-19.5%	5.0%	3.55µM*
